In PubChem BioAssay (NCI):
The panel holds about 83,000 compounds, 20% with a hit somewhere; the sample as a whole holds those more often.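 Interpretation: 100, growth as untreated; towards 0, rising growth inhibition; 0, no net growth; 0 to -100, cell death. Compounds scoring below 10 were considered active.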 Unmarked numbers belong to inactive results. Calls of active or inactive are those of the source.

system: MDA-MB-468 breast; test: NCI-60 one-dose screen, 48 h (100 = growth as untreated, 0 = no growth, -100 = all killed); conditions: 10 µM unless noted

Row | SMILES | growth
1 | O=C1/C(=C/c2ccccc2Br)COc2ccc(O)cc21 | 69.1%
2 | CCOC(=O)c1nnn(Cc2cc(=O)oc3c2ccc2ccccc23)c1C | 103%
3 | O=C1CSC(c2ccccc2O)N1c1nnc(Cn2cnnc2)o1 (stereo unspecified) | 96.2%
4 | O=C(CCCCCCN1CC(=O)N2[C@@H](c3cccs3)c3[nH]c4ccccc4c3C[C@H]2C1=O)NO | 41.6%
5 | CCOC(=O)c1nn(C2CCCCO2)c2ccc(NC(=O)CN3CCCC3)cc12 (stereo unspecified) | 111%
6 | COCCn1cc(-c2nc(-c3cc4cccnc4n3C)cs2)c2ccccc21 | -16.1% (active)
7 | Cc1nc(C)c(C)nc1C | 106%
8 | COc1ccc(/C=C2\Oc3cc(OCCCCN4CCCC4)ccc3C2=O)cc1 | 74.5%
9 | O=C(Nc1nc2cccc(-c3ccc(CN4CCS(=O)(=O)CC4)cc3)n2n1)C1CC1 | 41.5%
10 | COc1cc2oc(-c3cccc(NC(=O)Nc4ccc5c(c4)OCO5)c3)cc(=O)c2c(OC)c1OC | 75.2%
11 | COc1ccc(OCC(=O)OC(C)C)cc1 | 84.3%
12 | CN1CCN(/C=C2\CC(C(=O)NCc3ccc(Cl)cc3Cl)NC2=O)CC1 (stereo unspecified) | 103%
13 | CC1(COc2ccc3c(c2)ncn3-c2ccc3cccc(N4CCC(N)CC4)c3n2)COC1 | -20.6% (active)
14 | CCOC(=O)n1ccn(C)c1=S | 103%
15 | N=C1C=C(N)C(=O)c2ccccc21 | -85.6% (active)
16 | COc1cc(-c2nn(-c3ccc(NC(=O)Nc4cc(C(F)(F)F)cc(C(F)(F)F)c4)cc3)cc2-c2ccncc2)ccc1Cl | -15.2% (active)
